# Assay results from PubChem BioAssay (NCI).
# Compounds without any hit were thinned out: in the full panel of roughly 79,000, 15% have a hit. Values without a mark were called inactive. Activity calls are given as the source filed them. Rule as the data show it: active = growth inhibition above about 70%; inactive = the rest.
# Key:
# [1] = NCI Yeast Anticancer Drug Screen. Data for the wt1 strain (AID 149);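 also: 0% = growth of vehicle-treated wt1 cultures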; conditions: S. cerevisiae wt1 strain (SPY 50644) growth inhibition, stronger effect = higher value
# Method in brief: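 The wt1 strain was treated with compounds, and growth was compared with vehicle-treated cultures to give inhibition.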
# [2] = NCI Yeast Anticancer Drug Screen. Data for the rad50EPP+ strain (AID 151);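 also: 0% = growth of vehicle-treated control cultures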; conditions: S. cerevisiae rad50 mutant strain, stronger effect = higher value
# Method in brief: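 In this screen, rad50EPP+ yeast were exposed to compounds. Growth inhibition was scored against vehicle-treated controls.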
# [3] = NCI Yeast Anticancer Drug Screen. Data for the mgt1 strain (AID 153); conditions: S. cerevisiae mgt1 mutant growth inhibition, stronger effect = higher value
# Method in brief: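 mgt1 strain exposed; growth vs vehicle control recorded as inhibition.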
# [4] = NCI Yeast Anticancer Drug Screen. Data for the rad50 strain (AID 155);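 also: 0% = growth of vehicle-only cultures of the same strain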; conditions: S. cerevisiae rad50 strain growth inhibition, stronger effect = higher value
# Method in brief: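 Cells are treated with compound, grown, and their growth is then scored against vehicle-only cultures of the same repair-deficient yeast strain.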
# [5] = NCI Yeast Anticancer Drug Screen. Data for the mec2-1 strain (AID 157); conditions: S. cerevisiae mec2-1 strain, stronger effect = higher value
# Method in brief: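 Vehicle-treated cultures served as reference for growth inhibition of compound-exposed mec2-1 yeast.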
# [6] = NCI Yeast Anticancer Drug Screen. Data for the rad14 strain (AID 159);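 also: 0% = growth of vehicle-treated control cultures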; conditions: S. cerevisiae rad14 strain growth inhibition, stronger effect = higher value
# Method in brief: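 Readout: yeast growth inhibition, referenced to vehicle-only cultures. Strain bears a defined alteration in DNA damage repair.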
# [7] = NCI Yeast Anticancer Drug Screen. Data for the sgs1 mgt1 strain (AID 161);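 also: 0% = growth of cultures given vehicle only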; conditions: S. cerevisiae sgs1 mgt1 strain, stronger effect = higher value
# Method in brief: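 Test agents were incubated with a DNA-repair-mutant yeast strain. Growth was then read and compared against vehicle-treated controls.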
# [8] = NCI Yeast Anticancer Drug Screen. Data for the CLN2oe strain (AID 163);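 also: 0% = growth of vehicle-only control cultures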; conditions: S. cerevisiae CLN2oe strain, stronger effect = higher value
# Method in brief: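 Inhibition relative to vehicle-treated yeast is reported. Cells: strain with genetic alteration in cell-cycle control, grown with compound.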
# [9] = NCI Yeast Anticancer Drug Screen. Data for the cln2 rad14 strain (AID 165);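 also: 0% = growth equal to vehicle treated cultures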; conditions: S. cerevisiae cln2 rad14 strain, stronger effect = higher value
# Method in brief: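 Each compound was tested on cln2 rad14 yeast. Inhibition of growth was calculated against vehicle-exposed controls.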
# [10] = NCI Yeast Anticancer Drug Screen. Data for the bub3 strain (AID 167); conditions: S. cerevisiae bub3 mutant strain, stronger effect = higher value
# Method in brief: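 Part of a panel of yeast mutants defective in DNA damage repair or cell cycle regulation. Each strain is grown with compound, and inhibition is calculated relative to solvent-treated cultures.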
# [11] = NCI Yeast Anticancer Drug Screen. Data for the wt2 strain (AID 169);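 also: 0% = growth of vehicle-treated yeast cultures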; conditions: S. cerevisiae wt2 strain growth inhibition, stronger effect = higher value
# Method in brief: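 Inhibition of yeast growth was determined after compound treatment, normalised to controls receiving only vehicle.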
# [12] = NCI Yeast Anticancer Drug Screen. Data for the mlh1 strain (AID 171);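 also: 0% = growth of vehicle-treated control cultures of the same strain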; conditions: S. cerevisiae mlh1 strain growth inhibition, stronger effect = higher value
# Method in brief: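 Vehicle-normalised growth inhibition of a repair- or checkpoint-altered yeast strain following compound treatment.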
# [13] = NCI Yeast Anticancer Drug Screen. Data for the mlh1 rad18 strain (AID 175); conditions: S. cerevisiae mlh1 rad18 strain growth inhibition, stronger effect = higher value
# Method in brief: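 Vehicle-treated cultures served as the reference for growth inhibition in a yeast strain carrying DNA damage repair alterations exposed to each compound.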
# [14] = NCI Yeast Anticancer Drug Screen. Data for the rad18 strain (AID 177); conditions: S. cerevisiae rad18 mutant growth inhibition, stronger effect = higher value
# Method in brief: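 Test articles were incubated with altered yeast defective in DNA damage repair. Results are given as inhibition of growth versus vehicle.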
# [15] = at 5.0 µM (retest, dose inferred, filed as 0.5)
# [16] = at 50.0 µM (retest, dose inferred, filed as 5.0)
compound,measurement,setting,value
CSc1ccc2c(c1)C(N1CCN(C)CC1)Cc1ccccc1S2 (stereo not drawn),growth inhibition,[1]; at 1.2 µM,-58%
same,growth inhibition,[1]; at 3.7 µM,-61%
same,growth inhibition,[1]; at 11.0 µM,-57%
same,growth inhibition,[1]; at 33.0 µM,-6%
same,growth inhibition,[1]; at 100.0 µM,99% (active)
same,growth inhibition,[2]; at 1.2 µM,-27%
same,growth inhibition,[2]; at 3.7 µM,-45%
same,growth inhibition,[2]; at 11.0 µM,-37%
same,growth inhibition,[2]; at 33.0 µM,-4%
same,growth inhibition,[2]; at 100.0 µM,91% (active)
same,growth inhibition,[3]; at 1.2 µM,-33%
same,growth inhibition,[3]; at 3.7 µM,-31%
same,growth inhibition,[3]; at 11.0 µM,-49%
same,growth inhibition,[3]; at 33.0 µM,74% (active)
same,growth inhibition,[3]; at 100.0 µM,99% (active)
same,growth inhibition,[4]; at 1.2 µM,-34%
same,growth inhibition,[4]; at 3.7 µM,-47%
same,growth inhibition,[4]; [15],28%
same,growth inhibition,[4]; at 11.0 µM,-25%
same,growth inhibition,[4]; at 33.0 µM,76% (active)
same,growth inhibition,[4]; [16],67%
same,growth inhibition,[4]; at 50.0 µM,88.1% (active)
same,growth inhibition,[4]; at 100.0 µM,98% (active)
same,growth inhibition,[5]; at 1.2 µM,-75%
same,growth inhibition,[5]; at 3.7 µM,-83%
same,growth inhibition,[5]; [15],15%
same,growth inhibition,[5]; at 11.0 µM,-4%
same,growth inhibition,[5]; at 33.0 µM,83% (active)
same,growth inhibition,[5]; [16],78% (active)
same,growth inhibition,[5]; at 50.0 µM,78.6% (active)
same,growth inhibition,[5]; at 100.0 µM,99% (active)
same,growth inhibition,[6]; at 1.2 µM,-55%
same,growth inhibition,[6]; at 3.7 µM,-36%
same,growth inhibition,[6]; at 11.0 µM,5%
same,growth inhibition,[6]; at 33.0 µM,98% (active)
same,growth inhibition,[6]; at 100.0 µM,99% (active)
same,growth inhibition,[7]; [15],98% (active)
same,growth inhibition,[7]; [16],86% (active)
same,growth inhibition,[7]; at 50.0 µM,84.2% (active)
same,growth inhibition,[8]; at 1.2 µM,-17%
same,growth inhibition,[8]; at 3.7 µM,5%
same,growth inhibition,[8]; at 11.0 µM,13%
same,growth inhibition,[8]; at 33.0 µM,52%
same,growth inhibition,[8]; at 100.0 µM,99% (active)
same,growth inhibition,[9]; [15],91% (active)
same,growth inhibition,[9]; [16],88% (active)
same,growth inhibition,[9]; at 50.0 µM,76% (active)
same,growth inhibition,[10]; at 1.2 µM,-68%
same,growth inhibition,[10]; at 3.7 µM,-46%
same,growth inhibition,[10]; [15],98% (active)
same,growth inhibition,[10]; at 11.0 µM,14%
same,growth inhibition,[10]; at 33.0 µM,91% (active)
same,growth inhibition,[10]; [16],86% (active)
same,growth inhibition,[10]; at 50.0 µM,81.7% (active)
same,growth inhibition,[10]; at 100.0 µM,98% (active)
same,growth inhibition,[11]; at 1.2 µM,-59%
same,growth inhibition,[11]; at 3.7 µM,-35%
same,growth inhibition,[11]; at 11.0 µM,-46%
same,growth inhibition,[11]; at 33.0 µM,6%
same,growth inhibition,[11]; at 100.0 µM,99% (active)
same,growth inhibition,[12]; at 1.2 µM,-67%
same,growth inhibition,[12]; at 3.7 µM,-68%
same,growth inhibition,[12]; at 11.0 µM,-37%
same,growth inhibition,[12]; at 33.0 µM,88% (active)
same,growth inhibition,[12]; at 100.0 µM,98% (active)
same,growth inhibition,[13]; [15],35%
same,growth inhibition,[13]; [16],89% (active)
same,growth inhibition,[13]; at 50.0 µM,92.8% (active)
same,growth inhibition,[14]; at 1.2 µM,-44%
same,growth inhibition,[14]; at 3.7 µM,-72%
same,growth inhibition,[14]; at 11.0 µM,-44%
same,growth inhibition,[14]; at 33.0 µM,75% (active)
same,growth inhibition,[14]; at 100.0 µM,98% (active)
